Where “and” joins values, the source holds several entries; their conditions need not be identical. Equal values may be shown once. Where a structure was tested more than once in an assay, its records may differ in their call. Calls of active or inactive are those of the source. The calls were made as follows: active = hit-call score of the fitted dose curve at least 0.9, where 1 is the maximum; inactive = score below 0.9.
Legend:
[1] = read-out: Urokinase-type plasminogen activator receptor (uPAR), PLAUR (gene 5329); test: BSK_CASM3C_uPAR: BioMAP Diversity Plus: CASM3C Assay for Urokinase-type plasminogen activator receptor (uPAR) Biomarker Activity (AID 2283054); details: primary human coronary artery smooth muscle cells; actives raise or lower the signal;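 also: cell-surface uPAR protein level quantified by ELISA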
[2] = read-out: Vascular cell adhesion molecule 1 (VCAM1), VCAM1 (gene 7412); test: BSK_CASM3C_VCAM1: BioMAP Diversity Plus: CASM3C Assay for Vascular cell adhesion molecule 1 (VCAM1) Biomarker Activity (AID 2283055); details: primary human coronary artery smooth muscle cells; actives raise or lower the signal;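 also: VCAM-1 protein level quantified by ELISA on the cells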
[3] = read-out: Collagen III, COL3A1 (gene 1281); test: BSK_hDFCGF_CollagenIII: BioMAP Diversity Plus: hDFCGF Assay for Collagen III Biomarker Activity (AID 2283056); details: primary human foreskin fibroblasts; actives raise or lower the signal
How it was run: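 Cells: human foreskin fibroblasts, primary. Dosing followed by 24 h incubation, then ELISA for collagen III. Both increases and decreases scored relative to DMSO.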

[4] = read-out: Epidermal growth factor receptor (EGFR), EGFR (gene 1956); test: BSK_hDFCGF_EGFR: BioMAP Diversity Plus: hDFCGF Assay for Epidermal growth factor receptor (EGFR) Biomarker Activity (AID 2283057); details: primary human foreskin fibroblasts; actives raise or lower the signal
How it was run: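 EGFR levels by ELISA in human dermal fibroblast cultures, 24 h post-treatment, fitted bidirectionally versus DMSO. Parallel wells stained with sulforhodamine B to detect overt cytotoxicity.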

[5] = read-out: Interleukin-8 (IL8), CXCL8 (gene 3576); test: BSK_hDFCGF_IL8: BioMAP Diversity Plus: hDFCGF Assay for Interleukin-8 (IL8) Biomarker Activity (AID 2283058); details: primary human foreskin fibroblasts; actives raise or lower the signal
How it was run: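 IL-8 levels from compound-treated primary human fibroblasts were read by ELISA at 24 h, with DMSO serving as baseline for bidirectional fitting.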

[6] = BSK_hDFCGF_Proliferation: Cell Proliferation Assessment in the BioMAP Diversity Plus: hDFCGF Assay (AID 2283059); details: primary human foreskin fibroblasts;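 also: curves fitted for both rise and fall of signal versus DMSO baseline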
How it was run: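 Steps: dose primary human dermal fibroblasts (foreskin); […] fix in 10% TCA; stain with 0.1% SRB; read 560 nm; fit gain or loss of signal against DMSO.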

[7] = read-out: Macrophage colony-stimulating factor (MCSF), CSF1 (gene 1435); test: BSK_hDFCGF_MCSF: BioMAP Diversity Plus: hDFCGF Assay for Macrophage colony-stimulating factor (MCSF) Biomarker Activity (AID 2283060); details: primary human foreskin fibroblasts; actives raise or lower the signal
How it was run: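 M-CSF levels, determined by ELISA, are taken at 24 h after dosing human skin fibroblasts. Responses in either direction are fitted with DMSO serving as the baseline.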

[8] = BSK_hDFCGF_SRB: Viability Assessment in the BioMAP Diversity Plus: hDFCGF Assay (AID 2283061); details: primary human foreskin fibroblasts;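 also: cells exposed to compound for 24 h before the read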
How it was run: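 Cells were dosed with test chemical, cultured 24 h, fixed with 10% TCA, then stained with 0.1% SRB and read at 560 nm. The fibroblasts were human foreskin primary cells, and DMSO served as baseline.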

[9] = read-out: TIMP metallopeptidase inhibitor 1 (TIMP1), TIMP1 (gene 7076); test: BSK_hDFCGF_TIMP1: BioMAP Diversity Plus: hDFCGF Assay for TIMP metallopeptidase inhibitor 1 (TIMP1) Biomarker Activity (AID 2283062); details: primary human foreskin fibroblasts; actives raise or lower the signal
How it was run: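 Fibroblasts from human foreskin are treated with test chemical and harvested at 24 h. TIMP-1 is quantified by ELISA, and gain or loss of signal is scored against DMSO.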

[10] = read-out: Monokine induced gamma interferon (MIG), CXCL9 (gene 4283); test: BSK_hDFCGF_MIG: BioMAP Diversity Plus: hDFCGF Assay for Monokine induced gamma interferon (MIG) Biomarker Activity (AID 2283063); details: primary human foreskin fibroblasts; actives raise or lower the signal
How it was run: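 MIG signal, determined by ELISA, reflects 24 h chemical exposure of human skin primary fibroblasts. DMSO serves as negative control and baseline.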

[11] = read-out: Matrix Metallopeptidase 1 (MMP1), MMP1 (gene 4312); test: BSK_hDFCGF_MMP1: BioMAP Diversity Plus: hDFCGF Assay for Matrix Metallopeptidase 1 (MMP1) Biomarker Activity (AID 2283064); details: primary human foreskin fibroblasts; actives raise or lower the signal
How it was run: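 ELISA read-out of MMP1 from human foreskin fibroblasts (primary skin cells), 24 h post-dose. Gain or loss of signal was fitted bidirectionally versus DMSO negative control; cytotoxicity was checked by SRB in parallel cultures.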

[12] = read-out: Vascular cell adhesion molecule 1 (VCAM1), VCAM1 (gene 7412); test: BSK_hDFCGF_VCAM1: BioMAP Diversity Plus: hDFCGF Assay for Vascular cell adhesion molecule 1 (VCAM1) Biomarker Activity (AID 2283065); details: primary human foreskin fibroblasts; actives raise or lower the signal;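 as to AC50: VCAM-1 protein level quantified by ELISA after 24 h chemical exposure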
How it was run: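 Cells are dosed, cultured for 24 h, then VCAM-1 is quantified by ELISA; signal increases and decreases are both fitted relative to DMSO.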

[13] = read-out: Plasminogen activator inhibitor-1 (PAI1), SERPINE1 (gene 5054); test: BSK_hDFCGF_PAI1: BioMAP Diversity Plus: hDFCGF Assay for Plasminogen activator inhibitor-1 (PAI1) Biomarker Activity (AID 2283066); details: primary human foreskin fibroblasts; actives raise or lower the signal
How it was run: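 PAI-1 levels in human dermal foreskin fibroblasts were quantified by ELISA 24 h after dosing, with gain or loss analysed against DMSO. Overt cytotoxicity was checked by sulforhodamine B total-protein staining in parallel cultures.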

[14] = read-out: Intercellular Adhesion Molecule 1 (ICAM1), ICAM1 (gene 3383); test: BSK_KF3CT_ICAM1: BioMAP Diversity Plus: KF3CT Assay for Intercellular Adhesion Molecule 1 (ICAM1) Biomarker Activity (AID 2283067); details: primary human keratinocytes with fibroblasts; actives raise or lower the signal
How it was run: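 Dose the keratinocyte/fibroblast co-culture, wait 24 h, measure ICAM-1 by ELISA, then fit increases or decreases against DMSO. Cytotoxicity is checked in parallel cultures by SRB total-protein staining.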

[15] = read-out: Interferon-gamma inducible Protein 10 (IP10), CXCL10 (gene 3627); test: BSK_KF3CT_IP10: BioMAP Diversity Plus: KF3CT Assay for Interferon-gamma inducible Protein 10 (IP10) Biomarker Activity (AID 2283068); details: primary human keratinocytes with fibroblasts; actives raise or lower the signal
How it was run: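 KF3CT co-culture (keratinocytes + foreskin fibroblasts), 24 h compound, IP-10 by ELISA; bidirectional fit vs DMSO baseline.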

[16] = read-out: Interleukin-1 alpha (IL1a), IL1A (gene 3552); test: BSK_KF3CT_IL1a: BioMAP Diversity Plus: KF3CT Assay for Interleukin-1 alpha (IL1a) Biomarker Activity (AID 2283070); details: primary human keratinocytes with fibroblasts; actives raise or lower the signal
How it was run: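 Primary skin co-culture (keratinocytes, foreskin fibroblasts), 24 h exposure; ELISA for IL-1a; bidirectional curve fit vs DMSO.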

[17] = read-out: TIMP metallopeptidase inhibitor 2 (TIMP2), TIMP2 (gene 7077); test: BSK_KF3CT_TIMP2: BioMAP Diversity Plus: KF3CT Assay for TIMP metallopeptidase inhibitor 2 (TIMP2) Biomarker Activity (AID 2283071); details: primary human keratinocytes with fibroblasts; actives raise or lower the signal
How it was run: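 TIMP-2 measured by ELISA at 24 h in human keratinocyte/fibroblast primary co-cultures exposed to chemicals. Both increases and decreases were fitted against DMSO. Parallel cultures were stained with SRB for total protein as an overt-cytotoxicity check.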

[18] = read-out: C-C motif chemokine 2 (Homo sapiens) (UniProt P13500); test: BSK_KF3CT_MCP1: BioMAP Diversity Plus: KF3CT Assay for Monocyte Chemoattractant Protein 1 (MCP1/CCL2) Biomarker Activity (AID 2283073); details: primary human keratinocytes with fibroblasts; actives raise or lower the signal
How it was run: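 Keratinocytes and foreskin fibroblasts were co-cultured, dosed with chemical, and sampled 24 h later. MCP-1 was quantified by ELISA, and the endpoint was analyzed with bidirectional fitting using DMSO as negative control.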

[19] = read-out: Matrix Metallopeptidase 9 (MMP9), MMP9 (gene 4318); test: BSK_KF3CT_MMP9: BioMAP Diversity Plus: KF3CT Assay for Matrix Metallopeptidase 9 (MMP9) Biomarker Activity (AID 2283074); details: primary human keratinocytes with fibroblasts; actives raise or lower the signal;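 as to AC50: MMP9 protein level quantified by ELISA in the co-culture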
How it was run: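 ELISA read-out of MMP-9 at 24 h post-dosing in a co-culture of human skin keratinocytes and foreskin fibroblasts. Gain or loss of signal was fitted in both directions against DMSO.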

[20] = read-out: Transforming growth factor beta 1 (TGFb1), TGFB1 (gene 7040); test: BSK_KF3CT_TGFb1: BioMAP Diversity Plus: KF3CT Assay for Transforming growth factor beta 1 (TGFb1) Biomarker Activity (AID 2283072); details: primary human keratinocytes with fibroblasts; actives raise or lower the signal
How it was run: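 ELISA quantifies TGF-b1 at 24 h post-dose in a primary human skin co-culture of keratinocytes and fibroblasts, with gain or loss judged against DMSO. Parallel SRB total-protein staining flags overt cytotoxicity.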

Measured: AC50

CO[Si](OC)(OC)c1ccccc1
not listed: [20]
inactive: all other assays above

C=C[Si](OC(C)=O)(OC(C)=O)OC(C)=O
active: [3] 3.16 µM | [6] 32.4 µM and 20 µM
inactive: [1] | [2] | [3] | [4] | [5] | [7] | [8] | [9] | [10] | [11] | [12] | [13] | [14] | [15] | [16] | [17] | [18] | [19]

CC(C)C(=O)C(C)C
inactive: all assays above

CCCCC(CC)COCC1CO1 (stereo not given)
not listed: [20]
inactive: all other assays above

c1ccc2c(c1)ccc1cc3c(ccc4ccccc43)cc12
active: [12] 0.0192 µM | [17] 3.59 µM
inactive: [1] | [2] | [3] | [4] | [5] | [6] | [7] | [8] | [9] | [10] | [11] | [12] | [13] | [14] | [15] | [16] | [17] | [20] | [18] | [19]

CCCCNc1ccc(NCCCC)c2c1C(=O)c1ccccc1C2=O
active: [3] 3.46 µM
inactive: all other assays above

O=C(Nc1ccccc1SSc1ccccc1NC(=O)c1ccccc1)c1ccccc1
active: [1] 5.17 µM | [2] 5.16 µM
inactive: all other assays above

CN1C(=O)N(C)C(O)C1O (stereo not given)
active: [2] 0.179 µM
inactive: [1] | [2] | [3] | [4] | [5] | [6] | [7] | [8] | [9] | [10] | [11] | [12] | [13] | [14] | [15] | [16] | [17] | [18] | [19]

O=C(Cl)c1cc(C(=O)Cl)cc(C(=O)Cl)c1
inactive: [4] | [5]
active: [1] 26 µM | [2] 17.8 µM | [3] 21.4 µM | [6] 3.77 µM | [7] 13.6 µM | [8] 26.4 µM | [9] 13.7 µM | [10] 16.1 µM | [11] 31.9 µM | [12] 15.2 µM | [13] 29.8 µM | [14] 30.8 µM | [15] 35 µM | [16] 33.8 µM | [17] 25.2 µM | [20] 28.2 µM | [18] 30.1 µM | [19] 32.3 µM
